Measured values from PubChem BioAssay (Tox21).
Values joined by “and” are separate entries in the source; they are usually repeats but may differ in a detail not shown here. Equal entries are not always repeated. Records with an inconclusive call do not appear. Entries that show only a call come without a potency. The source holds several records for some structures; these can differ, active in one and inactive in another. Active and inactive are the calls of the source. Calls follow the shape of the dose curve; as a rule, active = well fitted curve in the direction sought with a large enough effect in the repeat runs; inconclusive = weak or mixed curves; inactive = no such curve, though single readings can be large; an effect the other way counts as inactive or inconclusive.

Assays:
[1] = qHTS RealTime-Glo MT Cell Viability Assay in HEK293 cells - 16 hour (AID 1224872); also: nearly all actives have a fitted effect of over 50% in size; also: potency is read from the fitted curve at half-maximal effect
How it was run: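 Quantitative high-throughput screen of the Tox21 10K library in HEK293: cells and RealTime-Glo reagents plated together, compound added at 5 h, luminescence monitored through 40 h at 37 C.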

[2] = qHTS RealTime-Glo MT Cell Viability Assay in HepG2 cells - 8 hour (AID 1224873); also: nearly all actives have a fitted effect of over 55% in size; also: potency is read from the fitted curve at half-maximal effect
How it was run: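 HepG2 cells mixed with RealTime-Glo MT reagents (NanoLuc plus cell-permeant prosubstrate) were seeded at 600 cells/well, incubated 5 h at 37 C/5% CO2, then pinned with compounds in DMSO; nonlytic luminescence tracked viability during 40 h treatment.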

[3] = A CellTox Green Cytotoxicity Assay to monitor cytotoxicity in HEK293 cells - 24 hour (AID 1224875); also: nearly all actives have a fitted effect of over 45% in size; also: potency is read from the fitted curve at half-maximal effect
How it was run: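 HEK293 cells premixed with CellTox Green dye were seeded at 600 cells/well and left 5 h at 37 C/5% CO2 before pin transfer of 23 nL compound in DMSO. Fluorescence from dye bound to dead-cell DNA was read during 40 h treatment.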

[4] = A CellTox Green Cytotoxicity Assay to monitor cytotoxicity in HepG2 cells - 16 hour (AID 1224876); also: nearly all actives have a fitted effect of over 45% in size; also: potency is read from the fitted curve at half-maximal effect
How it was run: (§1)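 HepG2 cells were seeded together with the CellTox Green dye at 600 cells/well, left 5 h at 37 C/5% CO2, then given compounds in DMSO. Fluorescence from dye bound to dead-cell DNA was read repeatedly over 40 h of treatment at 37 C.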

[5] = qHTS RealTime-Glo MT Cell Viability Assay in HepG2 cells - 32 hour (AID 1224877); also: nearly all actives have a fitted effect of over 55% in size; also: potency is read from the fitted curve at half-maximal effect
How it was run: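 Compound treatment began 5 h after plating HepG2 cells (600/well) with NanoLuc luciferase and prosubstrate. Plates stayed at 37 C for 40 h; luminescence was captured at six time points, 0 h through 40 h.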

[6] = A CellTox Green Cytotoxicity Assay to monitor cytotoxicity in HepG2 cells - 24 hour (AID 1224878); also: nearly all actives have a fitted effect of over 45% in size; also: potency is read from the fitted curve at half-maximal effect
How it was run: as §1

[7] = A CellTox Green Cytotoxicity Assay to monitor cytotoxicity in HepG2 cells - 40 hour (AID 1224879); also: nearly all actives have a fitted effect of over 40% in size; also: potency is read from the fitted curve at half-maximal effect
How it was run: as §1

[8] = qHTS RealTime-Glo MT Cell Viability Assay in HEK293 cells - 0 hour (AID 1224880); also: top concentration of the series differs between compounds; nearly all actives have a fitted effect of over 45% in size
How it was run: (§2)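 HEK293 cells mixed with RealTime-Glo reagents (NanoLuc plus cell-permeant prosubstrate) at 600 cells/well, preincubated 5 h at 37 C/5% CO2, then given 23 nL compound in DMSO. Nonlytic luminescence from viable cells was read at 0, 8, 16, 24, 32 and 40 h.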

[9] = qHTS RealTime-Glo MT Cell Viability Assay in HEK293 cells - 40 hour (AID 1224874); conditions: RealTime-Glo luminescence; max response: stronger effect = lower value; also: nearly all actives have a fitted effect of over 50% in size; also: potency is read from the fitted curve at half-maximal effect
How it was run: as §2

Row | Structure (SMILES) | Potency [1] | Potency [2] | Potency [3] | Potency [4] | Potency [5] | Potency [6] | Potency [7] | Potency [8] | Potency [9] | max response [9]
1 | NCCO | inactive | inactive | inactive | inactive | inactive | inactive | inactive | inactive | – | –
2 | CCN(CC)CCOc1ccc(/C(=C(\Cl)c2ccccc2)c2ccccc2)cc1 | 14.1 µM (active) and 21.3 µM (active) | 31.6 µM (active) | 31.6 µM (active) and 23.9 µM (active) | 31.6 µM (active) and 21.3 µM (active) | 19.9 µM (active) and 23.9 µM (active) | 19.9 µM (active) and 21.3 µM (active) | 17.7 µM (active) and 16.9 µM (active) | inactive | 12.6 µM (active) and 19 µM (active) | –
3 | O=S(=O)(O)c1ccc2nc(-c3ccccc3)[nH]c2c1 | inactive | inactive | inactive | inactive | inactive | inactive | inactive | inactive | – | 4.15% (inactive) and 2.95% (inactive)
4 | O=C(Nc1ccccc1SSc1ccccc1NC(=O)c1ccccc1)c1ccccc1 | – | inactive | inactive | inactive | inactive and 49 µM (active) | inactive and 54.9 µM (active) | 49 µM (active) | inactive | – | –
5 | NC(N)=Nc1nc(CSCC/C(N)=N/S(N)(=O)=O)cs1 | inactive | inactive | inactive | 4.36 µM (active) and inactive | inactive | 3.89 µM (active) and inactive | inactive | inactive | – | -7.2% (inactive) and 0.8% (inactive)
6 | c1cnc2cc3c(cc2n1)C1CNCC3C1 | inactive | inactive | inactive | inactive | inactive | inactive | inactive | inactive | – | 11% (inactive)
7 | CC(N)=O | inactive | inactive | inactive | inactive | inactive | inactive | inactive | inactive | – | –
8 | CC(C)(C)NCC(O)c1cc(O)cc(O)c1 (stereo not given) | inactive | inactive | inactive | inactive | inactive | inactive | inactive | inactive | – | 4.94% (inactive)
9 | COc1cc(C(=S)N2CCOCC2)ccc1O | inactive | inactive | inactive | inactive | inactive | inactive | inactive | inactive | – | 0.473% (inactive)
10 | NC(=Nc1ccccc1)Nc1ccccc1 | inactive | inactive | inactive | inactive | inactive | inactive | inactive | – | – | –
11 | O=C(Cl)c1cccc(C(=O)Cl)c1 | inactive | inactive | inactive | inactive | inactive | inactive | inactive | inactive | – | 7.93% (inactive) and 0.091% (inactive)
12 | CCCCCC(=O)O[C@]1(C(C)=O)CC[C@H]2[C@@H]3CCC4=CC(=O)CC[C@]4(C)[C@H]3CC[C@@]21C | – | – | inactive | inactive | inactive | inactive | inactive | – | 24.4 µM (active) | –
13 | CC1=CC(=O)c2ccccc2C1=O | 13.8 µM (active) and 23.9 µM (active) | 38.9 µM (active) | 24.5 µM (active) and 26.8 µM (active) | 49 µM (active) and 26.8 µM (active) | 49 µM (active) | 43.6 µM (active) and 26.8 µM (active) | 43.6 µM (active) and 26.8 µM (active) | – | 15.5 µM (active) | –
14 | CC(=O)CC(C)=O | inactive | inactive | inactive | inactive | inactive | inactive | inactive | inactive | – | –
15 | CCc1ccc(C(c2ccc(CC)cc2)C(Cl)Cl)cc1 | – | inactive | – | inactive | inactive | inactive | inactive | inactive | – | –
16 | NC12CC3CC(CC(C3)C1)C2 | inactive | inactive | inactive | inactive | inactive | inactive | inactive | inactive | – | 6.54% (inactive)
17 | COc1nc(C)nc(Cl)c1NC1=NCCN1 | inactive | inactive | inactive | inactive | inactive | inactive | inactive | inactive | – | 2.57% (inactive)
18 | CCCN[C@H]1CCc2nc(N)sc2C1 | inactive | inactive | inactive | inactive | inactive | inactive | inactive | – | – | -11% (inactive)
19 | OCCN1CCNCC1 | 15.8 µM (active) | inactive | inactive | inactive | inactive | inactive | inactive | – | 7.9 µM (active) | –
20 | CO[Si](OC)(OC)c1ccccc1 | inactive | inactive | inactive | inactive | inactive | inactive | inactive | inactive | – | 0.242% (inactive)
21 | O=C(O)c1cccc(C(=O)O)c1 | inactive | inactive | inactive | inactive | inactive | inactive | inactive | – | – | –
22 | CC(C)CCCCCCc1ccc(O)cc1 | 3.96 µM (active) | – | 28 µM (active) and 38.9 µM (active) | 44.4 µM (active) and 27.5 µM (active) | 19.8 µM (active) and inactive | 22.3 µM (active) and 38.9 µM (active) | 14 µM (active) and 43.6 µM (active) | inactive | 1.25 µM (active) | –
23 | Cc1ccnc2c1NC(=O)c1cccnc1N2C1CC1 | inactive | inactive | inactive | inactive | inactive | inactive | inactive | inactive | – | -13.4% (inactive) and -3.25% (inactive)
24 | Cc1cc(C(C)(C)C)c(O)c(C(C)(C)C)c1 | inactive | inactive | 49.1 µM (active) | inactive | inactive | inactive | inactive | inactive | – | -21.9% (inactive) and 0.957% (inactive) and 2.01% (inactive)
25 | O=C1Nc2ccccc2C1(c1ccc(O)cc1)c1ccc(O)cc1 | inactive | inactive | inactive | inactive | inactive | inactive | inactive | inactive | – | –
26 | COC(c1ccccc1)(c1ccccc1)[C@H](Oc1nc(C)cc(C)n1)C(=O)O | inactive | inactive | inactive | inactive | inactive | inactive | inactive | inactive | – | -3.67% (inactive)
27 | C=CC(=O)OCCCCCCOC(=O)C=C | – | – | – | inactive | inactive and 49 µM (active) | inactive | inactive and 54.9 µM (active) | inactive | 49.6 µM (active) and 43.6 µM (active) | –
28 | CC[C@H]1CN2CCc3cc(OC)c(OC)cc3[C@@H]2C[C@@H]1C[C@H]1NCCc2cc(OC)c(OC)cc21 | 24.6 nM (active) and 75.6 nM (active) | inactive | inactive | inactive | – | 49.2 µM (active) and 26.8 µM (active) | 49.2 µM (active) and 16.9 µM (active) | inactive | 13.9 nM (active) and 42.5 nM (active) | –
29 | CCCOC(=O)c1cc(O)c(O)c(O)c1 | – | inactive | inactive | inactive | inactive | inactive | inactive | inactive | 48.7 µM (active) and 38.9 µM (active) | –
30 | O=C(Oc1ccccc1)c1ccccc1O | inactive | inactive | inactive | inactive | inactive | inactive | inactive | inactive | – | -18.8% (inactive) and -3% (inactive) and 3.05% (inactive)
